MITF inhib – inhibitors of MITF | TRPM1 promoter luciferase, luminescence, 24 h | inhibition, % (concentration not given with the values) | 0.28% of 37,000 active | AID 2240; in the data active = inhibition above about 85%; inconclusive = no clear call, values can overlap the other calls; inactive = below about 68%;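 note: human melanocyte line stably carrying TRPM1 promoter luciferase reporter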
Shh pathway inh – blocks Sonic Hedgehog signaling. inhibition, % (test concentration not listed). 2.1% of 22,000 active. Shh-LIGHT2 Gli-luciferase reporter, 30 h;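 active = mean inhibition across valid replicates above about 65%, limit read from the data; inconclusive = mean under the limit, yet half or more replicates past it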;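 note: pathway switched on by Shh-conditioned medium diluted 1 in 25 in low serum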
NOMO-1 viab – STK33 inhibitor candidate reducing NOMO-1 cell viability. NOMO-1 AML viability, CellTiter-Glo luminescence, 72 h. 7.5% of 37,000 active. inhibition, % (concentration not given with the values); in the data active = inhibition above about 80%; inconclusive = no clear call, values can overlap the other calls
* = called active by the depositor; u = inconclusive; x = no result given. Hits are enriched below; roughly 7.9% of the tested compounds scored in any of these assays.

SMILES	MITF inhib	Shh pathway inh	NOMO-1 viab
C=CCNC(=O)CSc1nccc(-c2sc3sc(Br)c(C)c3c2C)n1	19	33	110*
C[C@@H]1CN([C@@H](C)CO)C(=O)c2cccc(NC(=O)c3ccc(-c4nccs4)cc3)c2O[C@H]1CN(C)Cc1ccc(C(=O)Nc2ccccc2N)cc1	38	x	126*
Cc1noc(C)c1S(=O)(=O)Nc1ccc2c(c1)C(=O)N([C@H](C)CO)C[C@H](C)[C@@H](CN(C)S(=O)(=O)c1cccs1)O2	0	-40	-3
COc1ccc(-n2c(CC#N)nnc2SCc2c(C)c(C)c(C)c(C)c2C)cc1	11	19	102*
Cc1ccc(C)c(OCC(O)CN2CCN(CCO)CC2)c1 (stereo not given)	1	x	14
Cc1ccc(S(=O)(=O)Nc2cccc3c2O[C@@H](CN(C)CC2CC2)[C@H](C)CN([C@H](C)CO)C3=O)cc1	-8	-44	8
Cc1ccc(S(=O)(=O)Nc2ccc3c(c2)C(=O)N([C@H](C)CO)C[C@H](C)[C@H](CN(C)Cc2ccc(C(=O)O)cc2)OCCCC[C@@H](C)O3)cc1	-1	x	2
CS(=O)(=O)N(CC(=O)Nc1cccc(C(F)(F)F)c1)c1ccc(Br)cc1	-23	x	64
Cc1ccccc1-c1nnc(SCC(=O)Nc2ccc(C(C)C)cc2)n1C	28	x	35
O=C(CN1CCOCC1)Nc1ccccc1[N+](=O)[O-]	-11	x	-4
COc1cccc(NC(=O)CN(c2ccc(C)cc2C)S(C)(=O)=O)c1	3	x	28
CC(C)NC(=O)N(C)C[C@@H]1Oc2ccc(NS(=O)(=O)c3ccc(Cl)cc3)cc2C(=O)N([C@H](C)CO)C[C@H]1C	-1	-28	11
Cc1ccc(NC(=O)CN(c2cc(Cl)c(Cl)cc2Cl)S(C)(=O)=O)cc1Cl	50	x	84*
CN(CC(=O)Nc1ccc(Cl)c(C(F)(F)F)c1)S(=O)(=O)c1ccc(F)cc1	5	x	5
CC1(C)CC(NC(=O)N2c3ccccc3CCc3ccccc32)CC(C)(C)N1	-4	8	-24
C[C@H]1CN([C@@H](C)CO)C(=O)c2cccc(NC(=O)CCCCCC(=O)Nc3ccccc3N)c2O[C@H]1CN(C)Cc1ccc(Cl)c(Cl)c1	47	x	120*
COc1ccc(NC(=O)N(C)C[C@@H]2Oc3c(NS(=O)(=O)c4ccc(F)cc4)cccc3C(=O)N([C@@H](C)CO)C[C@@H]2C)cc1	8	32	3
C[C@H]1CN([C@@H](C)CO)C(=O)Cc2cc(NS(=O)(=O)c3cccs3)ccc2O[C@@H]1CN(C)Cc1ccc(C(=O)Nc2ccccc2N)cc1	-18	x	45
O=C(CN1CC(=O)Oc2ccccc21)Nc1ccc(O)cc1	-10	27	111*
CC1(C)Cc2ccccc2C(Nc2nc(-c3ccccc3)cs2)=N1	-18	-75	21
NCCCCNS(=O)(=O)c1ccc2ccccc2c1	-7	-13	1
CC(C)(C)c1ccc(C(=O)Nc2ccc(NC(=O)c3ccccc3F)cc2)cc1	10	15	125*
CC(C)NC(=O)Nc1ccc2c(c1)C(=O)N([C@H](C)CO)C[C@H](C)[C@@H](CN(C)C(=O)NC(C)C)OCCCC[C@@H](C)O2	-15	-6	-8
C[C@H](CO)N1C[C@H](C)[C@H](CN(C)Cc2ccc(Cl)c(Cl)c2)Oc2c(NS(=O)(=O)c3ccc(F)cc3)cccc2C1=O	27	86*	91*
C[C@H]1CN([C@@H](C)CO)C(=O)c2cc(NC(=O)NC3CCCCC3)ccc2O[C@H]1CN(C)Cc1ccncc1	-13	x	100*
SMILES	MITF inhib	Shh pathway inh	NOMO-1 viab
COc1ccc(NC(=O)Nc2cccc3c2O[C@H](CN(C)Cc2ccc(C(F)(F)F)cc2)[C@H](C)CN([C@H](C)CO)C3=O)cc1	-24	2	3
CCCCN1C(=O)C(O)(CC(=O)c2ccco2)c2cc(Br)ccc21 (stereo not given)	10	x	113*
O=C(O)C12C3CCC4C5C3C1C5(C(=O)O)C42 (stereo not given)	-12	x	-5
Cc1noc(C)c1S(=O)(=O)Nc1ccc2c(c1)C(=O)N([C@@H](C)CO)C[C@@H](C)[C@@H](CN(C)Cc1ccc(-c3ccccc3)cc1)O2	15	-21	64
CC(C)c1ccc(N2C=Nc3ccc(C(C)C)cc3C2)cc1	-2	6	115*
COc1ccc(S(=O)(=O)Nc2ccc3c(c2)C(=O)N([C@@H](C)CO)C[C@H](C)[C@@H](CN(C)S(=O)(=O)c2ccc(F)cc2)O3)cc1	-9	x	15
COc1ccc(-c2cc(C)nc(SCC(=O)Nc3cccc(Cl)c3Cl)n2)cc1	7	x	5
CC(C)NC(=O)Nc1ccc2c(c1)CC(=O)N([C@H](C)CO)C[C@H](C)[C@H](CN(C)S(=O)(=O)c1ccc(Cl)cc1)O2	-15	x	24
C[C@@H]1CN([C@H](C)CO)C(=O)Cc2cc(NS(=O)(=O)c3ccccc3)ccc2O[C@@H]1CN(C)Cc1ccc(-c2ccccc2)cc1	1	43	104*
C[C@H](CO)N1C[C@H](C)[C@@H](CN(C)C(=O)Nc2ccc(F)cc2)Oc2c(NC(=O)c3cnccn3)cccc2C1=O	-1	5	1
COc1ccc(NC(=O)N(C)C[C@H]2Oc3ccc(NC(=O)c4ccncc4)cc3C(=O)N([C@@H](C)CO)C[C@@H]2C)cc1	4	x	3
C[C@@H]1CN([C@@H](C)CO)C(=O)c2cccc(NC(=O)Nc3ccc(F)cc3)c2O[C@H]1CN(C)S(=O)(=O)c1ccc(F)cc1	-6	-52	4
C[C@H]1CN([C@@H](C)CO)C(=O)c2cc(NC(=O)Cn3cnnn3)ccc2O[C@H]1CN(C)Cc1ccncc1	2	-17	14
COC(=O)CN1C(=O)CN(c2nc(C)cc(C)n2)C1=O	-7	x	34
C[C@@H]1CN([C@@H](C)CO)C(=O)Cc2cc(NC(=O)Cc3cn(C)c4ccccc34)ccc2O[C@@H]1CN(C)S(=O)(=O)c1ccccc1	11	13	12
C[C@H](CO)N1C[C@H](C)[C@@H](CN(C)S(=O)(=O)c2ccc(Cl)cc2)Oc2c(NC(=O)Nc3ccc(F)cc3)cccc2C1=O	-12	34	36
Cc1ccc(S(=O)(=O)N(C)C[C@H]2Oc3ccc(NS(=O)(=O)c4ccccc4)cc3C(=O)N([C@H](C)CO)C[C@H]2C)cc1	4	13	36
c1ccc(-c2ccc3c4ccccc4cc-3o2)cc1	18	-3	106*
CS(=O)(=O)CCC(C(=O)Nc1cccc2ncccc12)N1C(=O)c2cc(Cl)c(Cl)cc2C1=O (stereo not given)	-9	x	13
Cc1ccc(S(=O)(=O)Nc2ccc3c(c2)CC(=O)N([C@@H](C)CO)C[C@@H](C)[C@@H](CN(C)Cc2ccccc2)O3)cc1	6	9	39
Fc1cccc(Cl)c1CSC1=NCCN1	17	38	136*
COc1cc(C2OC[C@@H]3[C@@H](c4cc(OC)c(O)c(OC)c4)OC[C@H]23)cc(OC)c1O (stereo not given in full)	-18	-4	14
Cc1cc(N(CC(=O)Nc2cccc(C(F)(F)F)c2)S(C)(=O)=O)ccc1Br	20	x	57
CCOC(=O)COc1c(C#N)sc2c1c(=O)n(-c1ccccc1)c(=S)n2-c1ccccc1	-4	9	112*
